The values below come from PubChem BioAssay AID1345085 (National Center for Advancing Translational Sciences (NCATS), 2018).

Results filed as inconclusive are left out. Active and inactive are the calls of the source. The call rests on the fitted dose curve; in most records, active means well fitted cell-killing curve with a large enough effect; inconclusive means small, poorly fitted or top-dose-only effect, or effect the other way; inactive means no such curve, though single readings can be large or run the other way.
Potency means the concentration at half of the fitted maximal effect.

The assay relates to Es-2. The experiment in a line: Confirmatory qHTS for gynecologic anti-cancer compounds from libraries of approved drugs and bioactive compounds. Further: nearly all actives have a fitted effect of over 55% in size. To be noted: gynecologic cancer cell panel viability, ATPlite luminescence, 48 h; series mostly up to 57.6 µM. A digest of the protocol: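 IC50 values derive from an ATPlite ATP-content luminescence assay following 48 h treatment at 37 C. Each compound ran as an 11-concentration, threefold series (57.5 uM to 0.977 nM); HEK 293T served as control line for selectivity index.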
A general note: qHTS replaces the single test concentration by a dilution series.
With `CCS(=O)(=O)c1cccc(-c2cc(C(=O)NC3CCN(C)CC3)c(C)c3[nH]c4ncc(C)cc4c23)c1`, the Potency is 5.99 µM (active).
Under `Cc1cnc(Nc2cccc(CN3CCOCC3)c2)nc1Nc1cccc(S(=O)(=O)NC(C)(C)C)c1` stands 6.11 µM (active).
Under `O=C1c2c(O)ccc(O)c2C(=O)c2c(NCCNCCO)ccc(NCCNCCO)c21` stands 0.968 µM (active); under `COc1cc(N2CCC(N)CC2)ccc1Nc1ncc(Cl)c(-c2c[nH]c3ccccc23)n1`, “inactive”.
